Reference: the supplement of paper PMC13380429

System: Vero E6 infected with SARS-CoV-2
Experiment: inhibition of SARS-CoV-2 cytopathic effect; higher = more antiviral protection, active = above 15
Conditions: 48 h

Measured: inhibition of SARS-CoV-2 cytopathic effect

CCn1cc(-c2cccc(C(F)(F)F)c2)c2sc(C(=N)NC3CCS(=O)(=O)CC3)cc2c1=O
inactive: 1 nM 1.59% | 8.33 nM 3.81% | 100 nM 1.38% | 833.33 nM 0.93% | 10000 nM -7.19%

N[C@@H](Cc1c[nH]c2ccc(O)cc12)C(=O)O [5-hydroxytryptophan]
inactive: 1 nM -0.86% | 8.33 nM 0.52% | 100 nM 1.04% | 833.33 nM 2.16% | 10000 nM 2.55%

Cn1c(=O)c2c(ncn2CC(=O)Nc2ccc(-c3ccccc3)nn2)n(C)c1=O
inactive: 1 nM 2.25% | 8.33 nM 0.06% | 100 nM 1.35% | 833.33 nM 4.8% | 10000 nM 7.55%

CCCSc1ccc2[nH]c(NC(=O)OC)nc2c1 [albendazole]
inactive: 1 nM 3.38% | 8.33 nM -0.38% | 100 nM -0.24% | 833.33 nM -0.32% | 10000 nM 2.97%

CC#CCOC(=O)c1c(C)nc2sc3c(c2c1N)CCC(O)C3 (stereo not given)
inactive: 1 nM 1.8% | 8.33 nM 0.47% | 100 nM 3.12% | 833.33 nM -0.32% | 10000 nM 0.73%

NCC(CC(=O)O)c1ccc(Cl)cc1 (stereo not given) [baclofen]
inactive: 1 nM -0.225% | 8.33 nM -1.56% | 100 nM -2.14% | 833.33 nM 0.04% | 10000 nM -0.06%

Cc1cc(N)c2ccccc2[n+]1CCCCCCCCCC[n+]1c(C)cc(N)c2ccccc21 [dequalinium]
inactive: 1 nM 1.5% | 8.33 nM 2.58% | 100 nM -2.33% | 833.33 nM -2.88% | 10000 nM -3.48%

O=C(N[C@H](Cc1ccccc1)C(=O)O)c1sc2cc(F)ccc2c1Cl
inactive: 1 nM 2.8% | 8.33 nM 1.61% | 100 nM 0.39% | 833.33 nM 1.13% | 10000 nM 3.31%

Cc1cccc(Nc2ccccc2C(=O)O)c1C [mefenamic-acid]
inactive: 1 nM -0.88% | 8.33 nM 1.67% | 100 nM 1.5% | 833.33 nM -1.03% | 10000 nM -0.56%

CCC(=O)NO
inactive: 1 nM 3% | 8.33 nM 3.18% | 100 nM 1.27% | 833.33 nM 1.39% | 10000 nM 2.29%

CC(C)C[C@H](NC(=O)[C@@H](COC(C)(C)C)NC(=O)[C@H](Cc1ccc(O)cc1)NC(=O)[C@H](CO)NC(=O)[C@H](Cc1c[nH]c2ccccc12)NC(=O)[C@H](Cc1cnc[nH]1)NC(=O)[C@@H]1CCC(=O)N1)C(=O)N[C@@H](CCCNC(=N)N)C(=O)N1CCC[C@H]1C(=O)NNC(N)=O [goserelin-acetate]
inactive: 1 nM 1.97% | 8.33 nM 1.03% | 100 nM 2.63% | 833.33 nM -0.57% | 10000 nM 5.2%

Nc1ccc(S(N)(=O)=O)cc1 [sulfanilamide]
inactive: 1 nM -4.21% | 8.33 nM -0.69% | 100 nM 4.19% | 833.33 nM 2.93% | 10000 nM 1.32%

O=C(c1c2ccccc2cc2ccccc12)N1CCC(N2CCC[C@@H](C(=O)N3CCOCC3)C2)CC1
inactive: 1 nM -1.36% | 8.33 nM -0.08% | 100 nM -0.31% | 833.33 nM -1.35% | 10000 nM -6.08%

O=C(c1ccc(C(=O)N2CCC(N3CCCC3)CC2)c(Nc2ccccc2)c1)N1CCC(N2CCCC2)CC1
inactive: 1 nM 0.43% | 8.33 nM -1.56% | 100 nM 0.31% | 833.33 nM -4.9% | 10000 nM -1.44%

CCC(=O)O[C@]1(C(=O)CO)CC[C@H]2[C@@H]3CCC4=CC(=O)CC[C@]4(C)[C@H]3CC[C@@]21C
inactive: 1 nM 0.99% | 8.33 nM 0.06% | 100 nM -0.33% | 833.33 nM 1.21% | 10000 nM 2.45%

C=CCc1ccc(O)c(-c2ccc(O)c(CC=C)c2)c1 [honokiol]
inactive: 1 nM 0.73% | 8.33 nM -0.89% | 100 nM -1.94% | 833.33 nM -0.06% | 10000 nM -0.26%

Nc1ccc(F)cc1NC(=O)c1ccc(CNC(=O)/C=C/c2cccnc2)cc1 [chidamide]
inactive: 1 nM 0.62% | 8.33 nM 0.21% | 100 nM -1.13% | 833.33 nM 1.82% | 10000 nM -0.06%

CCN(CC)CCOc1ccc(/C(=C(\Cl)c2ccccc2)c2ccccc2)cc1 [clomifene]
active: 10000 nM 21.1%
inactive: 1 nM 0.1% | 8.33 nM 1.97% | 100 nM 2.27% | 833.33 nM 3.88%

CCOc1cc(C(=O)N2CCC(N3CCN(C)CC3)CC2)ccc1Nc1ncc2c(n1)N(C1CCCC1)c1ccccc1C(=O)N2C
inactive: 1 nM 0.46% | 8.33 nM 1.68% | 100 nM -0.44% | 833.33 nM -1.7% | 10000 nM -0.04%

COc1cc(OC)c(/C=C/S(=O)(=O)Cc2ccc(OC)c(OP(=O)(O)O)c2)c(OC)c1 [briciclib]
inactive: 1 nM 1.41% | 8.33 nM 1.56% | 100 nM -1.04% | 833.33 nM -0.82% | 10000 nM -1.99%

CC(=O)[O-].CC(=O)[O-].N.NC1CCCCC1.[Cl-].[Cl-].[Pt+4] [satraplatin]
inactive: 1 nM 3.89% | 8.33 nM -0.13% | 100 nM 2.26% | 833.33 nM 1.69%
active: 10000 nM 23.8%

CN1CCN(c2c(F)cc3c(=O)c(C(=O)O)cn(CCF)c3c2F)CC1 [fleroxacin]
inactive: 1 nM -1.94% | 8.33 nM -0.15% | 100 nM 1.24% | 833.33 nM 0.81% | 10000 nM -1.08%

Oc1c(I)cc(I)c2cccnc12 [iodoquinol]
inactive: 1 nM -0.28% | 8.33 nM 2.09% | 100 nM -1.12% | 833.33 nM 1.46% | 10000 nM 0.59%

Cl/C=C\C[N+]12CN3CN(CN(C3)C1)C2 [1-((Z)-3-chloroallyl)-1,3,5,7-tetraazaadamantan-1-ium]
inactive: 1 nM 0% | 8.33 nM 0.47% | 100 nM -0.23% | 833.33 nM 2.67% | 10000 nM 5.36%

CC/C(=C(/c1ccc(OCCN(C)C)cc1)c1cccc(O)c1)c1ccccc1 [droloxifene]
inactive: 1 nM 0.66% | 8.33 nM -1.2% | 100 nM 1.69% | 833.33 nM 0.64%
active: 10000 nM 34.5%

C1=C2CCCN[C@H]2[C@@H]2C[C@H]1[C@H]1CCCCN1C2 [aloperine]
inactive: 1 nM -0.36% | 8.33 nM 2.25% | 100 nM -0.38% | 833.33 nM 0.5% | 10000 nM -1.11%

CC(=O)O[C@@H]1C[C@H]2C(C)(C)C(=O)C=C[C@]2(C)[C@H]2CC[C@@]3(C)[C@H](c4ccoc4)OC(=O)[C@H]4O[C@]43[C@@]21C [gedunin]
active: 10000 nM 19%
inactive: 1 nM -1.35% | 8.33 nM -1.68% | 100 nM -1.07% | 833.33 nM 6.09%

Cc1ccc(F)c(NC(=O)Nc2ccc(-c3cccc4[nH]nc(N)c34)cc2)c1 [linifanib]
inactive: 1 nM -2.72% | 8.33 nM -3.15% | 100 nM -4.95% | 833.33 nM -2.75% | 10000 nM -2.71%

Cn1c(=O)c2c(ncn2C)n(C)c1=O [caffeine]
inactive: 1 nM -0.58% | 8.33 nM 1.54% | 100 nM -0.63% | 833.33 nM 2.87% | 10000 nM 3.35%

CN(C)C(=O)c1cc2cnc(Nc3ccc(N4CCNCC4)cn3)nc2n1C1CCCC1 [ribociclib]
inactive: 1 nM -0.57% | 8.33 nM -0.13% | 100 nM -0.03% | 833.33 nM -3.73% | 10000 nM -7.22%

COC(=O)c1ccccc1O [methyl-salicylate]
inactive: 1 nM 0.7% | 8.33 nM 2.86% | 100 nM 2.42% | 833.33 nM -0.42% | 10000 nM -3.74%

Cc1cc(C)cc(OCC2CNC(=O)O2)c1 (stereo not given) [metaxalone]
inactive: 1 nM -1.78% | 8.33 nM -2.7% | 100 nM -1.26% | 833.33 nM 1.04% | 10000 nM -0.42%

COc1cc(SC)ccc1C(=O)N1CCC(Cc2ccccc2)CC1
inactive: 1 nM 4.96% | 8.33 nM 7.9% | 100 nM 8.76% | 833.33 nM 9.01% | 10000 nM 7.35%

O=C(Nc1ccccc1)N1CCC(Cc2cnc3ccccc3c2)CC1
inactive: 1 nM -0.99% | 8.33 nM -0.47% | 100 nM 0.72% | 833.33 nM -0.2% | 10000 nM -1.47%

Cc1cc(C)c(S(=O)(=O)n2cc(C)cc2C)c(C)c1
inactive: 1 nM -0.12% | 8.33 nM -0.02% | 100 nM 2.14% | 833.33 nM 0.3% | 10000 nM -1.17%

Cc1nccn1CCC(C(N)=O)(c1ccccc1)c1ccccc1 [imidafenacin]
inactive: 1 nM -0.4% | 8.33 nM -0.55% | 100 nM 1.32% | 833.33 nM 4.43% | 10000 nM 0.89%

Oc1cc(Cl)ccc1Oc1ccc(Cl)cc1Cl [triclosan]
inactive: 1 nM -1.92% | 8.33 nM -0.14% | 100 nM 1.39% | 833.33 nM -0.77% | 10000 nM 7.81%

COc1ccc(Cc2cnc(N)nc2N)cc1OC [diaveridine]
inactive: 1 nM -0.02% | 8.33 nM 0.43% | 100 nM -0.86% | 833.33 nM 2.81% | 10000 nM 0.75%

CNC(=O)[C@H](Cc1ccccc1)NC(=O)[C@H](CC(C)C)[C@H](CSc1cccs1)C(=O)NO [batimastat]
inactive: 1 nM -1.9% | 8.33 nM -1.84% | 100 nM -3.51% | 833.33 nM -9.99% | 10000 nM -12.5%

CO[C@H]1C[C@H](O[C@H]2CC[C@@]3(C)[C@H](CC[C@@H]4[C@@H]3CC[C@]3(C)[C@@H](C5=CC(=O)OC5)[C@@H](OC(C)=O)C[C@]43O)C2)O[C@@H](C)[C@@H]1O [oleandrin]
inactive: 1 nM -3.22% | 8.33 nM -5.79% | 100 nM -12.1% | 833.33 nM -12.2% | 10000 nM -9.58%
